# From PubChem BioAssay (NCATS)
# Where “and” joins values, the source holds several entries; their conditions need not be identical. Equal values may be shown once. Records with an inconclusive call do not appear. Entries that show only a call come without a potency. Some compounds were tested as several samples or in several runs, with calls that do not always agree. Calls of active or inactive are those of the source. The call rests on the fitted dose curve; in most records, active means well fitted inhibition curve with a large enough effect; inconclusive means small, poorly fitted or top-dose-only effect; inactive means no such curve, though single readings can be large or run the other way.
# Assay: NS1 protein of Zika virus - qHTS assay to identify small molecule inhibitors in human HEK 293 cells (AID 1347053); further: nearly all actives have a fitted effect of over 55% in size
# Conditions: HEK293 ZIKV MR766 infection, NS1 TR-FRET, 24 h; series mostly up to 46.1 µM
# From the text: National Center for Advancing Translational Sciences [NCATS]
# Johns Hopkins University School of Medicine
# The non-structural 1 (NS1) protein of zika virus is known to associate with the viral replication complex. This cell-based TR-FRET ZIKV NS-1 assay measures the increased NS-1 protein in human HEK 293 cells after a 24-hour Zika virus infection by a TR-FRET assay readout. A decrease in the Time-resolved fluorescence energy transfer (TR-FRET) signal in this assay by small molecule treatment indicates an inhibitory effect of the small molecule on the expression of Zika virus NS1 correlating with Zika virus replication.
# HEK 293 cells were cultured in EMEM (ATCC, Cat. # 30-2003) medium with 10% fetal bovine serum (GE healthcare Life Sciences, Cat. # SH30071.03), and 1% Pen/Strep (Gibco, Cat. # 15140-122). Cells were seeded in the assay plate and incubated at 37 C with 5% CO2 for 20 hours. Compounds were added to cells and incubated for one hour before addition of ZIKV MR766 strain solution to cells (MOI = 0.5). After an incubation at 37 C for 24 hours, the reagent mixture of TR-FRET ZIKV NS1 assay using two anti-ZIKV NS1 antibodies was added to assay plates. The TR-FRET signals in assay plates were measured using an Envision plate reader (PerkinElmer). Data were normalized by using the cell-containing wells without ZIKV as a negative control (0% NS-1) and wells containing ZIKV infected cells as a positive control (100% NS-1 level).
# Potency means the concentration at half of the fitted maximal effect.
row,Compound,Potency
1,CCOC(=O)c1ncn2c1CN(C)C(=O)c1c(I)cccc1-2,inactive
2,O=C(N[C@@H]1N=C(c2ccccc2F)c2cccc3c2N(CC3)C1=O)c1cc2ccccc2[nH]1,inactive
3,Clc1ccc(CSC(Cn2ccnc2)c2ccc(Cl)cc2Cl)cc1 (stereo not given),inactive
4,CC(C)(O)C(Cl)(Cl)Cl,inactive
5,CCCN(CCC)CCc1c[nH]c2ccccc12,inactive
6,CCOC(=O)NC(C)(C)Cc1ccc(Cl)cc1,inactive
7,CCS(=O)(=O)C(C)(C)S(=O)(=O)CC,inactive
8,CCc1cc(OC)c(C[C@H](C)N)cc1OC,inactive
9,COC(=O)C1=CCCN(C)C1,inactive
10,O=c1[nH]c2cc(Cl)ccc2n1C1CCNCC1,inactive
11,C[C@@H]1O[C@@H](O[C@@H]2C=C3CC[C@@H]4[C@H](CC[C@]5(C)[C@@H](c6ccc(=O)oc6)CC[C@]45O)[C@@]3(C)CC2)[C@H](O)[C@H](O)[C@H]1O,inactive
12,CC(CC(C(N)=O)(c1ccccc1)c1ccccc1)N(C)C (stereo not given),inactive
13,COP(=S)(OC)Oc1ccc(S(N)(=O)=O)cc1,inactive
14,CC[C@]1(O)CC[C@H]2[C@@H]3CCC4=CCCC[C@@H]4[C@H]3CC[C@@]21C,inactive
15,CCN(CC)C(C)C(=O)c1ccccc1 (stereo not given),inactive
16,C[C@@H]1C[C@@H]([C@H](O)CC2CC(=O)NC(=O)C2)C(=O)[C@@H](C)C1,inactive and 93.5 nM (active)
17,Sc1ccccc1Cl,inactive
18,COc1ccc(C(=O)N2CCCC2=O)cc1,inactive
19,C=CCN1CC[C@]23CCCC[C@H]2[C@H]1Cc1ccc(O)cc13,inactive
20,CCN1CCCC1CNC(=O)C(O)(c1ccccc1)c1ccccc1 (stereo not given),inactive

row,Compound,Potency
1,CC(C)=CCN1CC[C@@]2(C)c3cc(O)ccc3C[C@@H]1[C@@H]2C,inactive
2,O=c1n(Cl)c(=O)n(Cl)c(=O)n1Cl,inactive
3,CCO[C@H]1O[C@@H]2OC3(C)CC[C@H]4[C@H](C)CC[C@@H]([C@H]1C)[C@@]24OO3,inactive
4,Oc1c(Br)cc(Br)cc1Br,inactive
5,Clc1ccc(CO/N=C(\Cn2ccnc2)c2ccc(Cl)cc2Cl)c(Cl)c1,inactive
6,CCOP(=S)(OCC)O/N=C(\C#N)c1ccccc1,inactive
7,O=C(CBr)Nc1ccc(Cl)cc1C(=O)c1ccccc1F,inactive
8,C=CC[C@]1(O)CC[C@H]2[C@@H]3CCC4=CC(=O)CCC4=C3C=C[C@@]21C,inactive
9,N#Cc1nn(-c2c(Cl)cc(C(F)(F)F)cc2Cl)c(N)c1S(=O)C(F)(F)F (stereo not given),inactive
10,Cc1nnc2n1-c1sc(CCc3ccc(CC(C)C)cc3)cc1C(c1ccccc1Cl)=NC2C (stereo not given),inactive
11,NC(=O)OCCCc1ccccc1,inactive
12,Nc1ccccc1C(=O)OCC(O)CO (stereo not given),inactive
13,CCNc1nc(Cl)nc(NCC)n1,inactive
14,CN1CCC(N(Cc2ccccc2)c2ccccc2)CC1,inactive
15,CN1C(=O)CN=C(c2ccccc2)c2cc([N+](=O)[O-])ccc21,inactive
16,ClCc1cccc(Cl)c1,inactive
17,O=C(CCCCl)c1ccc(F)cc1,inactive
18,CC(C)[N+](C)(CCC(C(N)=O)(c1ccccc1)c1ccccc1)C(C)C,inactive
19,CCOC(=O)C1(c2ccccc2)CCN(CCc2ccc(N)cc2)CC1,inactive
20,C[C@H](CN1CCOCC1)C(C(=O)N1CCCC1)(c1ccccc1)c1ccccc1,inactive
